# Screen size: about 2,200 compounds; about 1,200 (55%) were called active. No cut-off is given here; in the data, nearly all actives have IC50 up to about 92 µM. So high a share suggests a set chosen from earlier hits. The list shows a part of the results.
# Test: counter assay for TAg ATPase ADP read-out – biochemical, ADP-Hunter, fluorescence, counter-screen (AID 2501);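 note: purified T antigen ATPase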;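 for inhibition: 0% = enzyme with vehicle and 100% = reference inhibitor wells; higher means more inhibition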
# Conditions: series mostly up to 100 µM; inhibition: at the top concentration
Compound,IC50,inhibition
CN1C(=O)/C(=C/C=C/c2ccco2)C(=O)NC1=S,,0.73% (inactive)
CCN(CC)c1ccc(N=Cc2c(O)n(-c3ccccc3C)c(=O)[nH]c2=O)cc1,7.13 µM (active),
Nc1ccc2c(c1)Cc1ccccc1-2,4.77 µM (active),
O=c1[nH]c(=S)n(-c2ccccc2F)c(O)c1C=Nc1ccc(N2CCOCC2)cc1,5.34 µM (active),
CN(C)c1ccc(C=C2C(=O)NC(=S)NC2=O)cc1[N+](=O)[O-],,-11.9% (inactive)
O=C1NC(=O)N(c2ccccc2)C(=O)/C1=C\c1ccc2c3c(cccc13)CC2,,2.57% (inactive)
CCC(C)N1C(=O)NC(=O)C2(Cc3c(ccc4ccccc34)N(C)C2)C1=O (configuration not stated),23.3 µM (active),
CCN(CC)C(=O)c1ccc2c(c1)C1C(Cl)C(Sc3ccccc3[N+](=O)[O-])CC1C(C(=O)O)N2 (configuration not stated),,-62% (inactive)
CC[C@H](C)/C=C(C)/C=C/C1=CC2=C(Cl)C(=O)[C@@](C)(OC(C)=O)C(=O)C2=CO1,,-25.2% (inactive)
CCOc1cccc(OCC)c2c(C)[n+](CC3CCCO3)c(C)c1-2 (configuration not stated),,-27.2% (inactive)
O=c1cc(-c2ccc(O)c(O)c2)oc2cc(O)cc(O)c12,8.07 µM (active),
O=C(O)CCC(=O)NCCC1=c2ccccc2=N/C1=C\c1c(O)n(Cc2ccc(F)cc2)c(=S)[nH]c1=O,,-17.4% (inactive)
CC1=NCCc2c1[nH]c1cc(O)ccc21,4.35 µM (active),
O=c1[nH]c(=O)n(Cc2ccccc2)c(O)c1/C=C1\C=Nc2ccccc21,,-2.85% (inactive)
CN(C)c1ccc(NC(=O)CN2CCC(O)(c3ccccc3)CC2)cc1,2.88 µM (active),
COP(=S)(OC)SCN1C(=O)c2ccccc2C1=O,,1.36% (inactive)
CN(C)c1ccc(NC(=O)CN2C(=O)CN=C(c3ccccc3)c3ccccc32)cc1,9.96 µM (active),
O=C1NC(=S)NC(=O)C1=Cc1ccc(Br)s1,,6.21% (inactive)
N/C(=N\N=C/c1ccc(-c2ccc(O)c(C(=O)O)c2)o1)N[N+](=O)[O-],,10.8% (inactive)
N#Cc1c(/N=C/c2c(O)n(Cc3ccco3)c(=O)[nH]c2=O)sc2c1CCCC2,27.2 µM (active),
COc1cc(/C=C2\C(=O)NC(=O)N(CCc3ccc(F)cc3)C2=O)ccc1O,6.23 µM (active),
Cc1ccc2c(c1)=NC(=O)/C(=C/c1c(O)[nH]c(=O)[nH]c1=O)C=2,,0.6% (inactive)
NS(=O)(=O)c1ccc(-c2ccc(C=C3C(=O)NC(=O)NC3=O)o2)cc1,,14% (inactive)
COc1cc2c(ccc3cc(OC)c(OC)c(O)c32)cc1O,39.6 µM (active),
Cc1ccccc1-n1c(C)cc(/C=C2/C(=O)NC(=O)N(Cc3ccco3)C2=O)c1C,,12.9% (inactive)

Compound,IC50,inhibition
CCCN1CCc2cccc3c2[C@H]1Cc1ccc(O)c(O)c1-3,,-48.6% (inactive)
CCN(CC)c1ccc(/C=C2\C(=O)NC(=O)N(Cc3ccco3)C2=O)cc1,,11.5% (inactive)
CN(C)[C@@H]1C(=O)C(C(N)=O)=C(O)[C@@]2(O)C(=O)C3=C(O)c4c(O)cccc4[C@@](C)(O)[C@H]3[C@H](O)[C@@H]12,inactive,
COc1cc2c(cc1OC)-c1c(OC)c(OC)cc3c1[C@H](C2)[N+](C)(C)CC3,,6.19% (inactive)
COc1cc2c(cc1OC)CC[N+](C)=C2,,10.2% (inactive)
COc1cccc(N2C(=O)NC(=O)/C(=C\c3ccc([N+](=O)[O-])s3)C2=O)c1,,17.5% (inactive)
O=c1cc(-c2ccc(O)c(O)c2)oc2c(C3O[C@H](CO)[C@@H](O)[C@H](O)[C@H]3O)c(O)cc(O)c12 (some centres not stated),4.81 µM (active),
COc1ccc(CN2C(=O)NC(=O)/C(=C/c3ccc([N+](=O)[O-])o3)C2=O)cc1,,26.2% (inactive)
COc1ccc(/C=C2/C(=O)N(Cc3ccco3)C(=O)N(C(C)C)C2=O)cc1,,23% (inactive)
O=C1NC(=O)C(=Cc2ccccc2OCCOc2ccc([N+](=O)[O-])cc2)C(=O)N1,,21.8% (inactive)
N#CSCC(=O)N1c2ccccc2CCc2ccccc21,,-23.4% (inactive)
COc1cc2c(cc1O)CC[n+]1cc3c(OC)c(OC)ccc3cc1-2,4.22 µM (active),
O=C(O)c1cc[c]([Hg][Cl])cc1,,1.39% (inactive)
O=C1NC(=O)C(=Cc2ccc(-c3ccc(F)cc3O)o2)C(=O)N1,,-9.03% [at 50 µM] (inactive)
O=C1NC(=O)N(Cc2ccco2)C(=O)/C1=C/c1cccn1CCOc1ccccc1Cl,,-6.99% (inactive)
O=C1NC(=O)N(c2ccccc2F)C(=O)/C1=C/c1ccc(Sc2nc3ccccc3[nH]2)o1,,11.5% (inactive)
CCCNC(=O)N1C2CCC1CC(O)(c1cccnc1)C2 (configuration not stated),,-23% (inactive)
Cc1ccc2c(c1)C1CN(C)CCC1N2C(=O)Nc1cccc(C(F)(F)F)c1 (configuration not stated),,17.6% (inactive)
Cc1cc(C=C2C(=O)N(C)C(=S)N(C)C2=O)c(C)n1-c1ccncc1,,1.6% (inactive)
Cc1ccccc1N1C(=O)NC(=O)/C(=C\c2cnn(-c3ccccc3)c2)C1=O,,26.2% (inactive)
C1=Cc2ccccc2Nc2ccccc21,4.79 µM (active),
O=C1NC(=O)C(=Cc2ccc(-c3cc(Cl)ccc3[N+](=O)[O-])o2)C(=O)N1,,2.85% (inactive)
C=C(C=O)CC1CC(O)[C@]2(C)OC3CC4OC5C[C@]6(C)O[C@]7(C)CCC8OC9C[C@]%10(C)OC%11C(C)=CC(=O)OC%11CC%10OC9C[C@@H](C)C8OC7CC6O[C@]5(C)CC5OC5C4OC3CC2O1 (some centres not stated),,8.3% (inactive)
O=C1NC(=O)C(=Cc2ccc(-c3ccccc3[N+](=O)[O-])o2)C(=O)N1,,11.2% (inactive)
NC(N)=Nc1ccc2[nH]c3c(c2c1)C[C@@]1(O)[C@H]2Cc4ccc(O)c5c4[C@@]1(CCN2CC1CC1)[C@H]3O5,,7.88% (inactive)

Compound,IC50,inhibition
COC(=O)C1=Nc2ccccc2/C1=C\c1c(O)n(-c2ccc(OC)cc2)c(=O)[nH]c1=O,,4.61% (inactive)
CCN1C(=O)C(=C/C=C/c2ccco2)C(=O)N(CC)C1=S,,-52.2% (inactive)
CCCCN1C(=O)/C(=C/C=C/c2ccco2)C(=O)NC1=S,,-21.3% (inactive)
O=C1NC(=O)C(=Cc2cc3c(cc2[N+](=O)[O-])OCO3)C(=O)N1,,-5.04% (inactive)
CNC(C)Cc1ccccc1Sc1ccc(O)cc1 (configuration not stated),2.47 µM (active),
Oc1cc2c(cc1O)[C@H]1c3ccccc3CN[C@@H]1CC2,,-74.2% (inactive)
CP(=O)(Nc1ccccc1)C(Cl)(Cl)Cl (configuration not stated),,-27.6% (inactive)
CCOc1cc(-c2ccc(N)c(OCC)c2)ccc1N,1.03 µM (active),
O=C(O)CCn1cc(C=C2C(=O)NC(=S)NC2=O)c(-c2cccc(Cl)c2)n1,,11.7% (inactive)
O=C1NC(=O)N(CCc2ccc(F)cc2)C(=O)/C1=C/c1ccco1,,11.4% (inactive)
COc1cc(C=C2C(=O)NC(=O)NC2=O)ccc1O,19.6 µM (active),
Cc1cccc(N2C(=O)NC(=O)/C(=C/c3ccc(-c4ccc(C(=O)O)c(Cl)c4)o3)C2=O)c1,,-17.8% (inactive)
N/C(=N\[N+](=O)[O-])N/N=C/c1ccc(O)cc1,2.93 µM (active),
CN(c1ccc(OCC(=O)N2CCN(C/C=C/c3ccccc3)CC2)cc1)S(=O)(=O)c1cccs1,,28.9% (inactive)
O=C(O)c1cccc2c1NC(C(=O)O)C1CC(Sc3ccccc3[N+](=O)[O-])C(Cl)C21 (configuration not stated),,-28.6% (inactive)
COc1ccc(CN2C(=O)NC(=O)/C(=C/c3ccoc3)C2=O)cc1,,8.61% (inactive)
O=C1NC(=O)N(c2ccccc2)C(=O)/C1=C\C=C\c1ccccc1,,24% (inactive)
CNC(=O)Oc1ccc(-c2cn3cc(Cl)ccc3n2)cc1,,15% (inactive)
Cc1nc2cc([N+](=O)[O-])ccc2c(=O)n1-c1ccc(Br)cc1,,-52.8% (inactive)
O=C1NC(=O)N(c2ccc(Br)cc2)C(=O)/C1=C/c1ccsc1,,-9.71% (inactive)
CCN1CCN(c2ccc(N)cc2C)CC1,4 µM (active),
O=C1NC(=O)N(c2ccccc2)C(=O)/C1=C/c1ccc([N+](=O)[O-])s1,,6.79% (inactive)
CN1C2CCC1CC(=NO)C2,,23.1% (inactive)
CCOc1ccc(N2C(=O)NC(=O)/C(=C\c3ccccc3[N+](=O)[O-])C2=O)cc1,,19.3% (inactive)
CC(Cc1ccccc1Sc1ccc(O)cc1)N(C)C (configuration not stated),1.99 µM (active),

Compound,IC50,inhibition
O=C1NC(=O)C(=Cc2csc3ccccc23)C(=O)N1,,4.76% (inactive)
C=CCN1C(=O)/C(=C/c2cc(C)n(-c3cccnc3)c2C)C(=O)NC1=S,,-0.68% (inactive)
CN1C(=O)NC(=O)/C(=C/c2ccc([N+](=O)[O-])o2)C1=O,,6.64% (inactive)
CN1C(=O)/C(=C/c2cccn2-c2ccc3ccccc3c2)C(=O)NC1=S,,-18.3% (inactive)
O=C1NC(=O)N(c2cccc(Cl)c2)C(=O)/C1=C\c1ccc(Sc2nc3ccccc3[nH]2)o1,,19.3% [at 50 µM] (inactive)
Oc1ccc(/C=N/NP(=S)(c2ccccc2)c2ccccc2)cc1O,35.3 µM (active),
COc1ccc(-n2c(/C=C/c3ccc(O)c(O)c3)nc3ccccc3c2=O)cc1,24.2 µM (active),
Cc1ccc2c(c1)=C/C(=C\c1c(O)[nH]c(=O)[nH]c1=O)C(=O)N=2,,1.86% (inactive)
Oc1ccc(C[C@H]2NCCc3cc(O)c(O)cc32)cc1O,,-137% (inactive)
O=C(CN1CCCC1=O)N1CCOCC1,,13.2% (inactive)
CCN(CC)c1ccc(N=Cc2c(O)n(-c3cc(OC)ccc3OC)c(=O)[nH]c2=O)cc1,6.82 µM (active),
CN(C)[C@@H]1C(=O)C(C(N)=O)=C(O)[C@@]2(O)C(=O)C3=C(O)c4c(O)cccc4[C@@](C)(O)[C@H]3C[C@@H]12,,6.46% (inactive)
O=c1c2ccccc2[se]n1-c1ccccc1,10.9 µM (active),
O=C1NC(=S)N(c2ccc(F)cc2)C(=O)/C1=C\c1ccoc1,,21.9% (inactive)
O=C1NC(=S)NC(=O)C1=Cc1cccn1-c1ccc(O)cc1,,20.7% [at 50 µM] (inactive)
Cc1ccccc1-n1c(O)c(C=Nc2ccc(N(C)C)cc2)c(=O)[nH]c1=O,5.9 µM (active),
CCN1C(=O)/C(=C\c2ccc([N+](=O)[O-])s2)C(=O)NC1=S,,28.9% (inactive)
Cc1ccc(N2C(=O)NC(=O)/C(=C/c3ccc(-c4ccc(C(=O)O)c(Cl)c4)o3)C2=O)cc1,,3.2% (inactive)
CCCN1CCc2cc(O)cc3c2[C@H]1Cc1ccc(O)c(O)c1-3,,-61.6% (inactive)
COc1cccc(C(=O)NC2CC3CCCC(C2)N3CC(=O)Nc2ccc(N(C)C)cc2)c1 (configuration not stated),3.14 µM (active),
C[C@]12CC[C@@H]3c4ccc(O)c(O)c4CC[C@H]3[C@@H]1CC[C@@H]2O,,-196% (inactive)
O=C1NC(=O)N(c2ccc(Cl)cc2)C(=O)/C1=C\c1ccc(Sc2nc3ccccc3[nH]2)o1,,21.8% (inactive)
